SW480 rereplic: induces DNA re-replication in SW480 colon adenocarcinoma cells; SW480 DNA re-replication, Hoechst DNA content imaging, 48 h; Potency, µM (titrated, usually from 46.1 µM), for the others: at the highest dose re-replication activation, actives largely listed as activators; actives 1.8% (n = 340,000); AID 624297; also: potency is read from the fitted curve at half-maximal effect; % of control where 0% means no effect; nearly all actives have a fitted effect of over 55% in size
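Image-based read-out: total Hoechst fluorescence of nuclei (405 nm excitation, 500-530 nm emission), with hits raising the fraction of high-intensity nuclei. SW480 colon cells incubated 48 hr with compounds at 37 C.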
KB-V1 cytotox: KB-V1 MDR subline cytotoxicity; KB-V1 MDR cells viability, CellTiter-Glo, 72 h; Potency, µM (series often up to 46.1 µM), most hits filed as cytotoxic; actives 3.4% (n = 400,000); AID 1347076; also: potency is read from the fitted curve at half-maximal effect; % is scaled to controls: 0 for no effect and ±100 for the full control effect; nearly all actives have a fitted effect of over 60% in size
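Potencies derive from concentration-effect curves fitted to normalized luminescence (CellTiter-Glo) of KB-V1 cells treated for 72 h at 37 degrees C in phenol-red-free DMEM containing 10% FBS.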
MCF10A rereplic: DNA re-replication induction in MCF 10a cells; MCF 10A DNA re-replication, Hoechst nuclear intensity, 48 h; AID 624296; actives 2.9% (n = 350,000); Potency, µM (titrated, usually from 46.1 µM), inactives show at the top dose activity, positive = re-replication, most hits filed as activators; also: potency is read from the fitted curve at half-maximal effect; % of control where 0% means no effect; nearly all actives have a fitted effect of over 50% in size
Giardia kill: kills Giardia lamblia; actives 0.15% (n = 340,000); AID 540267; Giardia lamblia trophozoite viability; activity change, % at 7.66 µM, hits read low; in the data active = activity change below about -80%; inconclusive = between about -30% and that limit;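 also: parasites exposed to compound for two days anaerobically before the ATP read; % is scaled to controls: 0 for no effect and ±100 for the full control effect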
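Killing of trophozoites was scored by loss of ATP luminescence after a 48 hrs anaerobic exposure to compounds at 37 deg C, using 100 cells per well.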
KB-3-1 tox: KB-3-1 parental cell cytotoxicity | Potency, µM (top dose mostly 46.1 µM), actives largely listed as cytotoxic | actives 1.4% (n = 400,000) | KB-3-1 viability, CellTiter-Glo ATP luminescence, 72 h; also: potency is read from the fitted curve at half-maximal effect; % is scaled to controls: 0 for no effect and ±100 for the full control effect; nearly all actives have a fitted effect of over 60% in size
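KB-3-1 parental drug-naive adenocarcinoma cells in DMEM/10% FBS, incubated 72 h at 37 C with pin-transferred compounds across a concentration series. Viability by CellTiter-Glo luminescence; concentration-response curves fitted after normalization.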
ASM inhibitor: blocks human secretory acid sphingomyelinase | Potency, µM (titrated, usually from 57.5 µM), for the others: at the highest dose activity change, negative = inhibition, actives largely listed as inhibitors | AID 504937 | placental ASM, HMU-PC fluorogenic substrate, 60 min | P17405 | actives 0.006% (n = 340,000); also: potency is read from the fitted curve at half-maximal effect
Target sequence (P17405 47-631 limits assumed): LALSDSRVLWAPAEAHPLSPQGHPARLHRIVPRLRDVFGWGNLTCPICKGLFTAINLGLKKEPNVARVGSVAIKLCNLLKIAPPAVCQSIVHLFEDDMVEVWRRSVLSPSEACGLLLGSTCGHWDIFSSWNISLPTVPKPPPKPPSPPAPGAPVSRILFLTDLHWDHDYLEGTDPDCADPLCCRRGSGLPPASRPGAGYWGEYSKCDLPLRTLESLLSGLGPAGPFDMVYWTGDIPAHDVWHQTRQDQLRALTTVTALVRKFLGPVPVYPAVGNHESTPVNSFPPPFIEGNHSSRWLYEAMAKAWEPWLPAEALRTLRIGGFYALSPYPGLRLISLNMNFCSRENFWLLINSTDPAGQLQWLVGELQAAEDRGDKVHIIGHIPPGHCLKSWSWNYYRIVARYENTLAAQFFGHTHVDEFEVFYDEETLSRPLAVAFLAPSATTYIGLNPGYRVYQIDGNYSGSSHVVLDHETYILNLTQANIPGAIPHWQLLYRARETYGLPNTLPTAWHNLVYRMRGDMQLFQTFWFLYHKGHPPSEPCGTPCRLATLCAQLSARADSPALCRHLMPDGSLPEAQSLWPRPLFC
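Human placenta-derived ASM preincubated with compound 10 min at room temperature, then reacted with 9 uM (final) fluorogenic HMU-PC substrate for 60 min at 37 C. Stop solution raises pH to 10; fluorescence read at Ex 386/Em 447 nm.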
* = called active by the depositor; i = inactive; ? = inconclusive; nt = no result given. The list is not random: actives were taken first. Their share in the collection is about 6.9%. Unless noted, calls follow the shape of the dose curve; as a rule, active = well fitted curve in the direction sought with a large enough effect; inconclusive = small, poorly fitted or top-dose-only effect, or another doubt; inactive = no such curve, though single readings can be large; an effect the other way counts as inactive or inconclusive.

SMILES	SW480 rereplic	KB-V1 cytotox	MCF10A rereplic	Giardia kill	KB-3-1 tox	ASM inhibitor
CC(=O)Nc1nnc(-c2ccco2)o1	0.9%	i	-2.1%	-20.8	i	2.0%
CSc1cc(-c2ccccc2)[nH]c(=O)c1C#N	14.6µM*	i	-0.7%	6.4	i	89.2%
Cc1cccc(CN2CCc3c(OCC(=O)NCc4ccco4)cccc3C2=O)c1	7.5%	14.6µM*	3.5%	1.4	i	-1.9%
O=C(NC1CCCCC1)c1c[nH]c2ccc(S(=O)(=O)Nc3ccccc3F)cc2c1=O	nt	i	nt	nt	?	nt
Cc1cccc(NC(=O)c2cc3n(n2)C(C(F)(F)F)CC(c2ccc4c(c2)OCO4)N3)c1 (centres undefined)	9.4%	11.6µM*	2.9%	14.7	i	-16.1%
CCn1c2ccccc2c2cc(CNCc3ccc(OC)cc3OC)ccc21	?	i	7.31µM*	-10.1	i	-19.6%
CC(C)(C)C(=O)Nc1ccccc1C(=O)NCc1cccnc1	-2.9%	i	-0.3%	-6.2	i	5.5%
Cc1ccc(Sc2ncccc2COC(=O)Nc2ccccc2)cc1	5.4%	i	18.4µM*	10.4	?	-18.2%
CC(C)NC(=O)c1ccc2c3n(nc2c1)-c1ccccc1CO3	-13.4%	5.8µM*	24.4%	?	?	5.9%
O=C(Nc1ccc2nc(-c3cccs3)[nH]c2c1)c1cccs1	8.0%	i	22.7%	-6.2	?	-1.7%
Cc1oc2ccc(O)c(CN3CCN(Cc4ccccc4)CC3)c2c1C(=O)Nc1ccccc1	nt	i	nt	nt	i	nt
C=CCn1c(SCC(=O)NCc2ccco2)nnc1-c1cccc(N(C)C)c1	nt	i	nt	nt	?	nt
CC1=C/C(=N\OS(=O)(=O)c2ccccc2)C(C(C)C)=CC1=O	3.66µM*	?	4.11µM*	14.3	?	-0.7%
Cc1ccc(NC(=S)NC(=O)c2c(-c3ccccc3Cl)noc2C)cc1	-5.5%	20.6µM*	16.5%	2.7	i	-6.1%
COc1ccc(C2/C=C\CN(C(=O)C3CC3)C(C)C(=O)N2Cc2ccc(F)cc2)cc1 (centres undefined)	nt	nt	nt	0.6	nt	nt
C/C(=N\NC(=O)c1cccc(F)c1)c1ccc(Br)s1	9.2µM*	?	?	-8.3	i	0.9%
Cc1ccc(-c2nc3cc(Cl)ccc3o2)cc1NC(=O)c1cc2ccccc2o1	nt	i	nt	nt	?	nt
S=P(N1CC1)(N1CC1)N1CC1	2.06µM*	i	?	21.8	i	-3.1%
COc1ccc(S(=O)(=O)N2CCc3ccccc32)cc1C(=O)Nc1ccc(NC(C)=O)cc1	?	i	23.1µM*	9.4	i	-0.6%
CC1CCN(C(=O)CSc2nc(-c3ccc(C(C)C)cc3)no2)CC1	nt	i	nt	nt	i	nt
COc1cccc(C(=O)Nc2ccc(-c3cn4cccnc4n3)cc2)c1OC	nt	i	nt	nt	i	nt
Cc1ccc(Cn2c(CN3CCC(C(=O)NCCc4ccccc4)CC3)cc3ccccc32)cc1	nt	i	nt	nt	i	nt
COc1cc2c(cc1NC(=O)CSc1nc3ccc(C)cc3[nH]1)oc1ccccc12	14.3%	nt	5.17µM*	nt	nt	nt
Clc1cccc(CSc2ccc(-c3cccs3)nn2)c1	nt	i	nt	nt	?	nt
CCCc1nc2ccccc2n1Cc1ccccc1OC	-1.5%	14.6µM*	4.3%	-11.8	?	-1.1%
SMILES	SW480 rereplic	KB-V1 cytotox	MCF10A rereplic	Giardia kill	KB-3-1 tox	ASM inhibitor
CN(C)CCCN1C(=O)c2cccc3c(Br)ccc(c23)C1=O	?	?	7.31µM*	-4.8	?	0.6%
Cn1c(CC(=O)NCCO)c(Sc2ccccc2)c2ccccc21	-0.3%	i	-13.4%	1.2	i	0.8%
CC(Oc1ccccc1Cl)C(=O)/C=C/N(C)C (centres undefined)	-2.6%	?	18.4µM*	5.3	i	3.6%
O=C(NCc1cccs1)C1Cc2c(-c3ccc(Cl)cc3)ccnc2O1 (centres undefined)	nt	?	nt	nt	2.06µM*	nt
CC(C)(C)c1ccc(NC(=O)c2cc(C3CCCN(S(=O)(=O)c4cccc5cccnc45)C3)on2)cc1 (centres undefined)	nt	23.1µM*	nt	nt	?	nt
Cc1ccc(-n2ncc3c(=O)n(CC(=O)NCc4ccco4)cnc32)cc1C	?	?	?	5.9	23.1µM*	-2.1%
CCOC(=O)c1c(-c2ccccc2)csc1NC(=O)/C(C#N)=C/c1ccc(O)c(OC)c1	?	i	20.6µM*	-10.2	i	-22.9%
COc1ccc(OC)c(NS(=O)(=O)c2ccc(-c3cc(C)no3)s2)c1	nt	?	nt	nt	4.61µM*	nt
Cc1ccc(Cn2nnc3c(=O)n(CC(=O)NCc4ccccc4)cnc32)cc1	9.2µM*	i	9.2µM*	18.2	?	2.4%
C(=Nc1cnc2ccccc2c1)c1ccnc2ccccc12	nt	i	nt	nt	i	nt
CCn1ncc(C2=NOC(C(=O)Nc3cccc(C(C)=O)c3)C2)c1C (centres undefined)	-9.9%	18.4µM*	-2.8%	-10.2	?	5.1%
CCOC(=O)C(CC)Sc1ccc2nnc(-c3ccc(F)cc3)n2n1 (centres undefined)	nt	?	nt	3.4	?	nt
COc1ccc(NC(=O)CSc2nc3ccsc3c(=O)n2CCC(=O)O)cc1	nt	i	nt	nt	i	nt
Cc1onc(-c2ccccc2Cl)c1C(N)=O	-7.3%	i	-5.6%	6.7	i	5.5%
CCOC(=O)C1CCN(C(=O)c2cc3ccc4ccc(C)[nH]c4c3n2)CC1	nt	i	nt	nt	i	nt
COc1ccc(C(=O)c2ccc(Br)cc2)c2ccccc12	-2.4%	18.4µM*	7.31µM*	7.9	?	-3.1%
O=C(Nc1ccc(Br)cc1)C1CCN(c2ncccn2)CC1	nt	i	nt	nt	i	nt
CCc1nc2ccccc2n1Cc1ccccc1OC	-5.5%	14.6µM*	2.8%	18.9	?	1.1%
CCc1cc2cc(C(=O)N3CCN(Cc4ccccc4)CC3)sc2s1	-7.8%	14.6µM*	?	-16.7	20.6µM*	-2.9%
COc1ccc(Cl)cc1NC(=O)CNC(c1ccccc1)c1ccccc1	?	14.6µM*	?	-3.8	?	-13.1%
O=C(Nc1cc(-c2nc3ccccc3s2)ccc1Cl)c1cc2ccccc2o1	nt	i	nt	nt	i	nt

Assay outcomes: PubChem BioAssay, National Center for Advancing Translational Sciences (NCATS)
